Bioassay records: PubChem, Sanford-Burnham Center for Chemical Genomics
Many of the other results were omitted from the sample, so hits are more common in it than they were.
Artemis inh: blocks endonuclease activity of human Artemis; Q96SD1; recombinant Artemis, quenched FAM hairpin cleavage fluorescence; inhibition, % at 10 µM; 30,000 tested, 0.78% active;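 active = at 10 µM dose, at least 30% inhibition, measured as corrected fluorescence normalized to stimulator and neutral control wells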
The depositor's hits bear a star.

SMILES	Artemis inh
COc1ccc(C2CC(c3ccc(Cl)cc3)Nc3nc(NC(=O)c4ccco4)nn32)cc1 (stereo unspecified)	54*
N=c1c2c(-c3ccccc3)c(-c3ccccc3)n(Cc3ccco3)c2ncn1Cc1ccccc1	9
C=CCNC(=S)N/N=C/c1ccc(-c2cc(Cl)ccc2Cl)o1	1
Cc1cc(Cl)ccc1NC(=S)NCc1cccs1	-7
COc1ccc(/C=N/NC(=O)c2nc(-c3ccccc3)cc(-c3ccccc3)n2)cc1	35*
O=C(N/N=C/c1cccs1)c1cc(-c2ccc3ccccc3c2)n[nH]1	34*
Cc1oc2ccc(NS(=O)(=O)c3ccc(C(C)(C)C)cc3)cc2c1C(=O)Nc1ccccc1	23
COc1ccc(C(=O)Nc2ccc(OCC(F)(F)C(F)F)c(C(F)(F)F)c2)cc1OC	10
O=C1CN(c2ccc(Cl)cc2)C(=O)CN1NC(=S)Nc1ccc(Cl)cc1	4
Cc1ccc(NC(=O)CCSc2nnnn2-c2ccc3c(c2)OCO3)cc1C	-7
Cc1ccc(Nc2cc(C)nc3nnnn23)cc1	-2
O=S(=O)(c1ccc2nc(-c3ccco3)c(-c3ccco3)nc2c1)N1CCOCC1	28
O=C(NCc1ccc2c(c1)OCO2)c1cc2ncc(Br)cn2n1	6
CC(C)(C)C(=O)NC1(C(F)(F)F)C(=O)Nc2c1c(=O)[nH]c(=O)n2Cc1ccco1 (stereo unspecified)	5
O=C(NC1CCCCC1)C(c1ccc(F)cc1)N(Cc1ccc2c(c1)OCO2)C(=O)c1cnsn1 (stereo unspecified)	1
COc1ccc(/C=N/NC(=O)c2nn(-c3ccc(C)c(C)c3)c(=O)c3ccccc23)cc1	13
O=C(CN1CCCC1)N/N=C/c1ccc(-c2cccc(Cl)c2)o1	0
Cc1ccc(C(=O)c2ccccc2C(=O)O)s1	9
O=C(/C=C/c1ccccc1)N1CCN(c2ccc([N+](=O)[O-])c(N3CCOCC3)c2)CC1	9
COc1ccc(C)cc1NC(=O)CN(C)S(=O)(=O)c1cccs1	1
COc1cccc(/C=N/Nc2nc(Nc3ccccc3)nc(-n3nc(C)cc3C)n2)c1O	96*
Cc1cccc(NC(=O)c2ccc3ccccc3n2)c1C	-2
CC1=CC(C)C2C(=O)N(CCCN(C)C)C(=O)C2C1 (stereo unspecified)	6
O=C1C(Nc2ccccc2)=C(N2CCCCC2)C(=O)c2ccccc21	39*
CCCOc1ccc(N)cc1N	31*
SMILES	Artemis inh
Cc1cc(Nc2nc3ccccc3[nH]c2=O)n(-c2ccccc2)n1	4
CCCCCCn1c(N2CCN(c3cccc(Cl)c3)CC2)nc2c1c(=O)[nH]c(=O)n2C	35*
CCOC(=O)c1ccc2c(c1)nc(SCc1cn3ccsc3n1)n2CC	1
Cc1cc(NS(=O)(=O)c2ccc(NC(=O)c3ccco3)cc2)no1	7
COc1cccc(NC(=O)CCS(=O)(=O)c2cccs2)c1	-1
CN=C1CC(C)(C)CC(=O)/C1=C(/O)CCC(=O)NC	1
Cn1c(SCCS(=O)(=O)c2ccc(Cl)cc2)nnc1-c1ccccc1	7
CCOC(=O)c1ccc(Nc2nc(-c3cccnc3)nc3ccccc23)cc1	21
O=C(NNC(=O)c1cc(-c2ccc(Cl)c(Cl)c2)nc2ccccc12)Nc1ccccc1	13
O=C(Cc1cn2ccsc2n1)OCc1ccccc1	-6
Cc1ccc(-c2cc(C(=O)NCCCn3ccnc3)c3cc(Br)ccc3n2)o1	31*
Cc1ccc(-n2nnnc2SCC(=O)N2CC(=O)Nc3ccccc32)cc1	17
Cc1ccc(Nc2nc(N)nc(CN3CCCCCC3)n2)cc1	40*
C#CC[N+](C)(C)C(C#Cc1ccccc1)CC=C (stereo unspecified)	1
c1ccc(-c2nc(N3CCCCCC3)c3ccccc3n2)nc1	78*
CCOc1ccc2nc(NC(=O)C(CCSC)NS(=O)(=O)c3cccs3)sc2c1 (stereo unspecified)	-1
CCCCn1c(=NC(=O)c2ccc3c(c2)OCO3)c(C#N)cc2c(=O)n3cccc(C)c3nc21	40*
Clc1ccc(OCc2nn3c(C4CCCCC4)nnc3s2)cc1	11
N#Cc1c(N)n(CCNC(=O)c2ccc(Cl)cc2)c2nc3ccccc3nc12	0
COc1ccc(C(=O)N/C(=C\c2cccc3ccccc23)C(=O)NCCc2c[nH]c3ccccc23)cc1OC	3
CSc1cccc(NC(=O)CN(C)S(=O)(=O)c2ccc(C)cc2)c1	-2
O=C(N/N=C/c1ccco1)c1cc(-c2ccc3ccccc3c2)n[nH]1	23
CCSc1nnc(NC(=O)COc2ccc3ccccc3c2)s1	0
CC(=O)OCCCCON1C(=O)c2ccccc2C1=O	6
O=C(Nc1ccc(N2CCCCC2)cc1)c1ccc(F)cc1	10
SMILES	Artemis inh
CN(C)S(=O)(=O)c1ccc(NC(=O)COC(=O)c2ccccn2)cc1	1
CCN1CCn2c3c(c4cc(Br)ccc42)CCCC31 (stereo unspecified)	-10
CCCCSc1nnc(NC(=O)CCc2ccccc2)s1	-6
Cc1ccc(C(=O)Nc2nc3nc(-c4ccccc4)cc(=O)n3[nH]2)cc1	3
COc1cccc(CN(C(=O)c2ccco2)C(C(=O)NC2CCCC2)c2cccnc2)c1 (stereo unspecified)	-2
O=c1[nH]c(-c2ccccn2)nc2ccccc12	15
CCCNC(=O)NC(=O)CSc1ccc2c(c1)OCCO2	-1
Cc1cc(N2C(=O)C(O)=C(C(=O)c3ccco3)C2c2ccc(O)cc2)no1 (stereo unspecified)	-2
COc1ccc(C(=O)Nc2ccc(N3CCCC3)cc2)cc1	62*
O=C(O)C1CCC(=O)N1Cc1ccccc1Cl (stereo unspecified)	-7
Cc1cccc(C(=O)N2CCN(c3ccc([N+](=O)[O-])c(NCc4ccco4)c3)CC2)c1	28
CCOc1ccc(/C=N/NC(=O)COc2ccccc2-c2ccccc2)cc1	17
O=c1c2ccccc2nc2n1C(CSCc1ccc(Cl)cc1Cl)CS2 (stereo unspecified)	12
Cc1ccc(NC2=C/C(=N\S(=O)(=O)c3cccs3)c3ccccc3C2=O)c(C)c1	53*
COc1ccc(C(=O)c2c(C(F)(F)F)oc3c2C(=O)c2ccccc2C3=O)cc1OC	36*
Cc1ccc(C)n1-c1sc2c(c1C#N)CCC(C)C2 (stereo unspecified)	7
COc1cc(C=O)ccc1OCCOCCOc1c(C)cc(Cl)cc1Cl	4
c1ccc(-c2cn3c(n2)SCC3)cc1	-5
CCCNC(=O)Cn1cnc2sc(C(=O)NCCN(CC)CC)c(C)c2c1=O	-3
CCCOc1ccc(-c2nnc(N)s2)cc1	0
O=C1CCC([N+](=O)[O-])C(c2cccc(Cl)c2Cl)N1 (stereo unspecified)	-1
CCOC(=O)N1CCN(c2ccc(C(=O)c3ccccc3)cc2F)CC1	0
N#CC1=C(N)Oc2cc(Nc3ccccc3)ccc2C1c1ccncc1 (stereo unspecified)	10
O=C(Cn1cnc2c(cnn2-c2ccc(F)cc2)c1=O)OCc1ccccc1	-1
O=C(O)C(=O)/C(=C\c1cccc2ccccc12)c1ccc2ccccc2n1	30*
SMILES	Artemis inh
CC1(C)C(=O)Nc2ccccc2N1C(=O)COC(=O)c1ccc(Cl)c(S(=O)(=O)NCc2ccccc2)c1	8
CC(C)c1nc2sc3c(SCC(=O)NCc4ccco4)ncnc3c2c2c1CCC2	29
CCN(CCO)c1ccc(-n2c(N)c(C(=O)OC)c3nc4ccccc4nc32)cc1	-4
CSc1nc2nc(-c3ccccc3)cc(=O)n2[nH]1	-2
CC1=NOC(=O)/C1=C\c1ccc(-c2cc(Cl)ccc2Cl)o1	37*
CCCC(=O)N1CCN(c2ccc(NC(=O)C(C)(C)C)cc2)CC1	-6
COC(=O)CCCC(=O)N1CCOCCN(C(=O)CCCC(=O)OC)CCOCC1	7
COC(=O)C(C(=O)OC)C(C)C(C(=O)OC)C(=O)OC	-4
Cc1ccc(CC2CC(=O)N(c3ccc(Cl)cn3)C2=O)cc1 (stereo unspecified)	5
